# Values without a mark were called inactive. Inconclusive results are not listed. Entries that show only a call come without a potency. Activity calls are given as the source filed them. Calls follow the shape of the dose curve; as a rule, active = well fitted curve in the direction sought with a large enough effect; inconclusive = small, poorly fitted or top-dose-only effect, or another doubt; inactive = no such curve, though single readings can be large; an effect the other way counts as inactive or inconclusive.
# How the values were obtained:
# [1] = biological target: Glutathione peroxidase 1 (Homo sapiens) (UniProt P07203); experiment: Primary qHTS Assay for Inhibitors of Recombinant Selenoprotein Glutathione Peroxidase 1 (GPX1) (AID 1845191); also: nearly all actives have a fitted effect of over 65% in size
# In short: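 GR-coupled assay: compounds preincubated 30 min at room temperature with GPX1, then reaction started with CHP; final 10 nM GPX1, 1 mM GSH, 0.5 mM CHP, 0.5 mM NADPH, 100 nM GR, 0.01% BSA, pH 7.5 Tris buffer. NADPH fluorescence (340/450 nm) read at 0 and 15 min.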
# [2] = biological target: Phospholipid hydroperoxide glutathione peroxidase GPX4 (Homo sapiens) (UniProt P36969); experiment: Primary qHTS Assay for Inhibitors of Recombinant Selenoprotein Glutathione Peroxidase 4 (GPX4) (AID 1845192); also: nearly all actives have a fitted effect of over 65% in size; as to activity change, negative = inhibition: series mostly up to about 50 µM
# In short: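 GR-coupled assay: recombinant GPX4 preincubated 30 min with compound at room temperature; final 200 nM GPX4, 1 mM GSH, 0.5 mM cumene hydroperoxide, 0.5 mM NADPH, 100 nM GR, 0.01% BSA, pH 7.5 Tris. NADPH fluorescence (340/450 nm) read at 0 and 15 min.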
# [3] = biological target: Luciferin 4-monooxygenase (Photinus pyralis) (UniProt P08659); experiment: Primary firefly luciferase (FLuc) qHTS assay for identification of artifact compounds. (AID 1845220); also: nearly all actives have a fitted effect of over 60% in size; also: potency is read from the fitted curve at half-maximal effect; as to activity change, negative = inhibition: series mostly up to about 54 µM
# In short: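 Titrated compounds were incubated 15 min at RT, protected from light, with luciferin and ATP at 10 uM; reaction started with 10 nM FLuc, luminescence imaged at 5 min, and concentration-response fitted by Hill equation.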
# [4] = Primary fluorescence-based thiol-reactive (MSTI) qHTS assay for identification of artifact compounds. (AID 1845221); also: nearly all actives have a fitted effect of over 65% in size; also: potency is read from the fitted curve at half-maximal effect;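 as to activity change, negative = thiol reactive: series mostly up to about 54 µM; thiol-reactive compounds lower the probe fluorescence signal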
# In short: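 Compounds were incubated 1 h at room temperature in the dark with the MSTI probe (4 uM) in PBS pH 7.4, 2% DMSO. Signals were normalized between Acetyl-MSTI and MSTI.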
# [5] = system: Nanoluciferase (engineered Oplophorus gracilirostris luciferase); experiment: Primary Nanoluciferase (NLuc) qHTS assay for identification of artifact compounds. (AID 1845222);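 also: NLuc secreted into diluted conditioned medium of S16 cells; series mostly up to about 54 µM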
# In short: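 qHTS format, against NLuc in S16 cell-conditioned medium. Nano-Glo substrate 1:100 was added after 15 min at room temperature. Luminescence was taken after a further 5 min.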
# Sequence of Glutathione peroxidase 1 (Homo sapiens) (P07203 whole entry, looked up): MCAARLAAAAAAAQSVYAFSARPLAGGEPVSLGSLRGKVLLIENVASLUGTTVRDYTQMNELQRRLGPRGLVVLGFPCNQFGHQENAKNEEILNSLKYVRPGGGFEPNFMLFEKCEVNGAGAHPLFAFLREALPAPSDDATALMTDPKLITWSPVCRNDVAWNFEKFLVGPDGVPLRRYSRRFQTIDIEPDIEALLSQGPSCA
# Sequence of Phospholipid hydroperoxide glutathione peroxidase GPX4 (Homo sapiens) (P36969 whole entry, looked up): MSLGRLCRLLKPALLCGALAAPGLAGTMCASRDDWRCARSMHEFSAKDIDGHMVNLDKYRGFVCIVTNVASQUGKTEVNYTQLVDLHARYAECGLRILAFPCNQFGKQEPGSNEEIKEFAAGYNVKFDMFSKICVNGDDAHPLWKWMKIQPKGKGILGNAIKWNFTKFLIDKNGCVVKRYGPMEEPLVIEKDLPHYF
compound,measurement,setting,value
C[C@H](NC(=O)Cc1cc(F)cc(F)c1)C(=O)N[C@@H]1N=C(c2ccccc2)c2ccccc2N(C)C1=O,Potency,[1],inactive
same,Potency,[2],inactive
same,Potency,[3],inactive
same,Potency,[4],inactive
same,outcome,[5],inactive
COC(=O)C12C(=O)C(C)(O)C(=O)C1(C)C(C)=CC1C34CCC(OC3=O)C(C)(CO)C4CCC12C (stereo unspecified),Potency,[1],inactive
same,Potency,[2],inactive
same,Potency,[3],inactive
same,Potency,[4],2.6 µM (active)
same,outcome,[5],inactive
CCNCC(O)c1cccc(O)c1 (stereo unspecified),Potency,[1],inactive
same,Potency,[2],inactive
CCCCCCn1c(=O)c(C(=O)Nc2ccc(C(=O)OCCC)cc2)c(O)c2ccccc21,outcome,[1],inactive [at 9.52 µM]
same,"activity change, negative = inhibition",[2],18.5% [at 9.73 µM]
same,"activity change, negative = inhibition",[3],0.207% [at 11.6 µM]
same,"activity change, negative = thiol reactive",[4],-6.91% [at 11.5 µM]
same,"activity, negative = inhibition",[5],1.06% [at 11.6 µM]
C=CC(C)(O)CC/C=C(\C)C(=O)O[C@H]1[C@H](O)[C@@H](CO)O[C@@H](OC(=O)[C@]23CCC(C)(C)CC2C2=CCC4[C@@]5(C)CC[C@H](O[C@@H]6O[C@H](CO[C@@H]7OC[C@H](O)[C@H](O)[C@H]7O[C@@H]7OC[C@@H](O)[C@H](O)[C@H]7O)[C@@H](O)[C@H](O)[C@H]6O)C(C)(C)C5CC[C@@]4(C)[C@]2(C)CC3)[C@@H]1OC1OC(C)C(O[C@@H]2OC[C@@H](O)[C@H](O[C@@H]3OC[C@@H](O)[C@H](O)[C@H]3O)[C@H]2O)C(O)C1O (stereo partly specified),outcome,[1],inactive [at 9.52 µM]
same,"activity change, negative = inhibition",[2],0.212% [at 9.73 µM]
same,outcome,[3],inactive [at 11.6 µM]
same,"activity change, negative = thiol reactive",[4],28.2% [at 11.5 µM]
same,"activity, negative = inhibition",[5],1.73% [at 11.6 µM]
CC(C)=C1CC[C@]23CO[C@H](C2)[C@@](O)(C(=O)O)CCC13 (stereo partly specified),Potency,[1],inactive
same,Potency,[2],inactive
same,Potency,[3],inactive
same,Potency,[4],inactive
same,outcome,[5],inactive
C[C@@]12C[C@@H](c3ccoc3)OC(=O)C1CC[C@]1(C)[C@H]2[C@H]2C=C[C@]1(O)C(=O)O2 (stereo partly specified),Potency,[1],inactive
same,Potency,[2],inactive
same,Potency,[3],inactive
same,Potency,[4],inactive
same,outcome,[5],inactive
CO[C@H]1[C@H](O)[C@H](O[C@H]2CC[C@]3(C)C4CC[C@]5(C)[C@H](C6=CC(=O)OC6)CC[C@]5(O)C4CC[C@@H]3C2)O[C@@H](C)[C@@H]1O (stereo partly specified),Potency,[1],inactive
same,Potency,[2],inactive
same,Potency,[3],7.38 µM (active)
same,Potency,[4],inactive
same,outcome,[5],inactive
CN[C@H]1[C@H](O)[C@H](O[C@@H]2[C@@H](O)[C@H](O[C@H]3O[C@H]([C@H](C)O)[C@@H](O)[C@H](O)[C@H]3N)[C@@H](N)C[C@H]2N)OC[C@@]1(C)O,Potency,[1],inactive
same,Potency,[2],inactive
same,Potency,[3],inactive
same,Potency,[4],inactive
same,outcome,[5],inactive
C[C@@H]([C@H](O)c1ccccc1)N(C)C,Potency,[1],inactive
same,Potency,[2],inactive
CCN1C[C@]2(OC(=O)c3ccccc3NC(C)=O)CC[C@H](OC)[C@@]34[C@@H]2C[C@@H]([C@@H]13)[C@@]1(O)C[C@H](OC)[C@H]2C[C@@H]4[C@]1(O)[C@H]2OC,Potency,[1],inactive
same,Potency,[2],inactive
same,Potency,[3],inactive
same,Potency,[4],inactive
same,outcome,[5],inactive
CCC1C(C)=NN=C(c2ccc(OC)c(OC)c2)c2cc(OC)c(OC)cc21 (stereo unspecified),Potency,[1],inactive
same,Potency,[2],inactive
CCNC1(c2cccs2)CCCCC1=O (stereo unspecified),Potency,[1],inactive
same,Potency,[2],inactive
FC(F)OC(F)(F)C(F)Cl (stereo unspecified),Potency,[1],inactive
same,Potency,[2],inactive
CC1=C2C[C@H]3[C@@H](CC=C4C[C@@H](O)CC[C@@]43C)[C@@H]2CC[C@]12O[C@@H]1C[C@H](C)CN[C@H]1[C@H]2C,Potency,[1],inactive
same,Potency,[2],inactive
same,Potency,[3],inactive
same,Potency,[4],inactive
same,outcome,[5],inactive
CC1=C2C(=O)C3[C@@H](CC=C4C[C@@H](O)CC[C@@]43C)[C@@H]2CC[C@]12O[C@@H]1C[C@H](C)CN[C@H]1[C@H]2C (stereo partly specified),Potency,[1],inactive
same,Potency,[2],inactive
same,Potency,[3],inactive
same,Potency,[4],inactive
same,outcome,[5],inactive
O=C(NCNC(=O)NC1C(=O)NC(=O)N1CO)NC1C(=O)NC(=O)N1CO (stereo unspecified),Potency,[1],inactive
same,Potency,[2],inactive
CC[N+](C)(CC)CCOC(=O)C(O)(c1ccccc1)c1ccccc1,Potency,[1],inactive
same,Potency,[2],inactive
CN1CCCC1CCOC(c1cc2nccc(C(=O)O)c2[nH]1)c1ccccc1Cl (stereo unspecified),Potency,[1],inactive
same,Potency,[2],inactive
same,Potency,[3],inactive
same,Potency,[4],inactive
same,outcome,[5],inactive
N=C(N)c1ccc(CS(=O)(=O)F)cc1,Potency,[1],inactive
same,Potency,[2],inactive
CC(C)(C)c1cc(C(C)(C)C)c2c(c1)C(O)(C(F)(F)F)C(=O)O2 (stereo unspecified),Potency,[1],inactive
same,Potency,[2],inactive
same,Potency,[3],inactive
same,Potency,[4],9.47 µM (active)
same,outcome,[5],inactive
COc1c(C(C)C)cc2c(c1O)[C@@]1(C(=O)O)CCCC(C)(C)C1CC2 (stereo partly specified),Potency,[1],inactive
same,Potency,[2],inactive
same,Potency,[3],inactive
O=[N+]([O-])C(Br)(CO)CO,Potency,[1],inactive
same,Potency,[2],inactive

# Reference: PubChem BioAssay (NCATS)
